RORgamma inh: blocks mouse ROR gamma transcriptional activity; Drosophila S2 Gal4-RORgamma UAS-luciferase reporter, 20 h; Potency, µM (top dose mostly 53.6 µM), for inactives: at the top dose activity change, negative = inhibition, actives largely listed as inhibitors; P51450; actives 5.4% (n = 310,000); AID 2551; note: nearly all actives have a fitted effect of over 60% in size
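Schneider cells (Drosophila), stable Gal4 DBD–ROR gamma + UAS-luc; 1 hr cmpd preincubation; Cu2+ induction 700 uM final; 20 hr ambient; luminescence.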
TDP1 cell CPT: DT40-hTDP1 cell growth loss with CPT; Potency, µM (highest dose often 46.2 µM), for inactives: top-dose activity change, negative = growth inhibition, actives largely listed as inhibitors; actives 12% (n = 420,000); chicken DT40 Tdp1-/-;hTDP1 cells + 20 nM CPT, ATP luminescence, 48 h; AID 686979; note: nearly all actives have a fitted effect of over 55% in size
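Chicken DT40 Tdp1-/- cells stably complemented with human TDP1 were seeded at 400 cells/well in medium containing 20 nM camptothecin, exposed to pin-transferred compounds, and grown at 37 °C for at least 48 hr. Viability was read as ATP luminescence.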
TDP1 block: blocks human tyrosyl-DNA phosphodiesterase 1 | Potency, µM (doses to about 130 µM), without a hit: top-dose activity change, negative = inhibition, usual class: inhibitors | actives 0.28% (n = 350,000) | recombinant TDP1, AlphaScreen DNA substrate cleavage; note: nearly all actives have a fitted effect of over 40% in size
Target sequence (Q9NUW8 whole entry, looked up): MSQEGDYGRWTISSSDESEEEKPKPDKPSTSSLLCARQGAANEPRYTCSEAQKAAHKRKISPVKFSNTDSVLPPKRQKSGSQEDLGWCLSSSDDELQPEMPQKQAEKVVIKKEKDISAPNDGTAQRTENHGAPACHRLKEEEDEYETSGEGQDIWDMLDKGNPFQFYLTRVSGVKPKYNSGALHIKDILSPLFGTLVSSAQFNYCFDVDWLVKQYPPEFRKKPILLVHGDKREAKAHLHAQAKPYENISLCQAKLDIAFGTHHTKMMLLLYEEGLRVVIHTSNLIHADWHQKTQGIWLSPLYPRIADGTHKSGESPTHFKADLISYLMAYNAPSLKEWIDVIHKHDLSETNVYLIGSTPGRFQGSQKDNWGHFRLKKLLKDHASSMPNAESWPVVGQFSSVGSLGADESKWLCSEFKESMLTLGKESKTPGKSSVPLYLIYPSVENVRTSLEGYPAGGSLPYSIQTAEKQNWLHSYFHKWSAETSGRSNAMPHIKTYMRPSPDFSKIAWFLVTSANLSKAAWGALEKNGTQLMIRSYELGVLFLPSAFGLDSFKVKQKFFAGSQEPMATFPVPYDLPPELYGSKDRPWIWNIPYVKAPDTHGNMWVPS
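Enzyme-compound mixtures sat 15 min at room temperature, followed by a 5 min reaction with 15 nM final substrate and 10 min with AlphaScreen beads. Recombinant human Tdp1 was used at 1 nM final.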
DT40 TDP1 no CPT: qHTS for Inhibitors of human tyrosyl-DNA phosphodiesterase 1 (TDP1): qHTS in cells in absence of CPT | DT40 Tdp1-/- hTDP1 cells, no CPT, ATP luminescence, 48 h | actives 15% (n = 420,000) | AID 686978, 2013 | Potency, µM (series often up to 46.2 µM), without a hit: top-dose activity change, negative = growth inhibition, actives largely listed as inhibitors; note: nearly all actives have a fitted effect of over 55% in size
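Stably hTDP1-transfected Tdp1-null chicken DT40 cells were treated with library compounds minus camptothecin and grown for at least 48 hr at 37 °C, after which cellular ATP was quantified by luminescence.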
Gal4-VP16 FLuc: inhibits Gal4-VP16 luciferase reporter, ROR gamma counter-screen | Drosophila S2 Gal4-VP16 UAS-luciferase, luminescence, 20 h | Potency, µM (highest dose often 53.6 µM), without a hit: at the highest dose activity, negative = inhibition, actives largely listed as inhibitors | actives 3.5% (n = 310,000);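 note: Gal4-VP16 expression switched on by copper sulfate through the metallothionein promoter; nearly all actives have a fitted effect of over 50% in size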
* = called active by the depositor; ? = inconclusive; / = not tested or not shown; [ ] = another dose, or the depositor's remark. Sampled rows, rich in hits. Any-hit rate of the full collection: about 19%. Calls come from the whole dose curve; as a rule, active = well fitted curve in the direction sought with a large enough effect; inconclusive = small, poorly fitted or top-dose-only effect, or another doubt; inactive = no such curve, though single readings can be large; an effect the other way counts as inactive or inconclusive. % is set by controls: 0 for no effect and ±100 for the full control effect; potency is the fitted concentration of half-maximal effect.

SMILES | RORgamma inh | TDP1 cell CPT | TDP1 block | DT40 TDP1 no CPT | Gal4-VP16 FLuc
CC(=O)N1CC=CC1(C)C(=O)O (stereo not drawn) | -28.1% | -7.1% | 0.0% | -14.0% | -3.9%
COCCNC(=O)c1cccc(OC2CCN(Cc3ccc(Cl)c(F)c3)CC2)c1 | 15.5% | ? | / | ? | 1.1%
COC(=O)c1c(NC(=O)C2COc3ccccc3O2)sc2c1CCN(Cc1ccccc1)C2 (stereo not drawn) | -39.3% | 16.4µM* | 1.9% | 20.6µM* | 2.0%
CC(=O)Nc1c(-c2ccc(F)cc2)nc2ccccn12 | -9.7% | -10.4% | 2.5% | -5.8% | -2.7%
Cc1cc2c(cc1S(=O)(=O)N(C)Cc1ccccc1)OCC(=O)N2 | -30.6% | 6.5% | / | -26.5% | -10.9%
O=C(COC(=O)c1cccs1)c1ccc2c(c1)OCCO2 | -31.9% | -27.7% | -1.8% | -4.1% | -4.2%
CCS(=O)(=O)N1CCCC(C(=O)NC2CCCC2)C1 (stereo not drawn) | -0.6% | -0.8% | 5.9% | 0.3% | -0.2%
CCCCCCN1C[C@@H](n2cc(COC(=O)c3ccccc3)nn2)[C@H](O)C[C@@H]1c1ccc(C)cc1 | / | 18.4µM* | / | 11.6µM* | /
CCN(CC)c1ccc(/C=N/NC(=O)c2nnn(-c3nonc3N)c2C(C)C)c(O)c1 | 3.55µM* | 5.8µM* | 5.2% | 3.26µM* | 5.01µM*
CC(=O)OCC1(C)CN(c2ccccc2)N(C(=O)c2ccc(C(C)(C)C)cc2)C1=O (stereo not drawn) | 21.8% | ? | 2.3% | ? | 21.7%
Cc1ccc2c(CN3CC(C)CC(C)C3)cc(=O)oc2c1 (stereo not drawn) | 9.4% | -10.2% | / | ? | 6.5%
Cc1[nH]n(-c2ccccc2)c(=O)c1N=Nc1cccc(Cl)c1 | 7.1% | -25.0% | / | ? | -3.9%
COc1ccc(-c2cc(-c3ccccc3)nc(NN)n2)cc1OC | 28.0% | 3.66µM* | 7.5% | ? | 0.8%
O=C(NCc1cccc(F)c1)c1cccc2c1C(=O)c1ccc(N3CCC(Cc4ccccc4)CC3)cc1S2(=O)=O | / | -9.9% | 0.2% | ? | /
CCn1c(=O)n(CC(=O)NCc2ccco2)c(=O)c2ccccc21 | 2.8% | 2.4% | 2.0% | -15.8% | 3.5%
Cc1ccc(S(=O)(=O)N2CCOCC2)cc1C(=O)Nc1cc(Cl)ccc1N1CCOCC1 | / | 23.1µM* | 0.0% | ? | /
Cc1nnc(Cc2ccccc2)c2n[nH]c(C)c12 | / | 0.731µM* | / | 0.731µM* | /
N#CCC(=O)Nc1ccc(C(=O)NNC(=S)NC2CCCCC2)cc1 | / | 0.3% | -0.3% | -10.7% | /
O=C1NC(Cc2ccccc2)c2nc3ccccc3c(=O)n2-c2ncccc21 (stereo not drawn) | / | -3.8% | / | -54.3% | /
COC(=O)c1cc2sccc2n1CC(=O)Nc1cc(Cl)ccc1OC | / | 11.6µM* | -4.9% | 10.3µM* | /
CC(=O)c1cccc(S(=O)(=O)N2CCC(C(=O)NC3CCCC3)CC2)c1 | / | -4.0% | -7.5% | -9.6% | /
CCCNC(=O)c1c(NC(=O)C2COc3ccccc3O2)sc2c1CCCC2 (stereo not drawn) | -3.0% | 11.6µM* | 0.7% | ? | -7.5%
CN(CC(=O)N1CCN(c2ccccn2)CC1)S(=O)(=O)c1ccc(Br)cc1 | -12.7% | -18.9% | 4.4% | -24.3% | -1.8%
O=C(Nc1ccc2c(c1)OCCO2)C(c1ccccc1F)n1c(=O)c(-c2ccco2)nc2ccccc21 (stereo not drawn) | / | 8.2µM* | / | ? | /
Cc1cccc(Cn2cc(C(=O)Nc3ccc(F)c(C(F)(F)F)c3)ccc2=O)c1 | / | 23.1µM* | 0.0% | 14.6µM* | /
CO[C@@H]1/C=C\CC(=O)N2CCC[C@@H]2C(=O)OC[C@@H](C)C(=O)OC[C@H]1C | -33.6%[10 µM] | / | 7.9%[21 µM] | / | 1.3%[10 µM]
COc1cc(OC)cc(-c2cc3nc(C)c(CCC(=O)O)c(C)n3n2)c1 | 0.708µM* | -28.6% | 0.0% | ? | 2.82µM*
CCOc1ccc(-n2cc(C(=O)Nc3cccc(C)n3)c3cc(OC)c(OC)cc3c2=O)cc1 | / | ? | / | 25.9µM* | /
O=[N+]([O-])c1ccc(Cl)c(C[n+]2cccc3ccccc32)c1 | 2.1% | 20.6µM* | / | 18.4µM* | -6.2%
